Screens from PubChem BioAssay.
An excerpt weighted towards active compounds, which were near 7.4% of everything screened.
NPC1 prom act = activates the NPC1 promoter; Huh7 NPC1 promoter luciferase reporter, 24 h; Potency, µM (top dose mostly 9.22 µM), for inactives: at the top dose activation, most hits filed as activators; 320,000 compounds, 2.4% hits; AID 485313; further: % of control where 0% means no effect; nearly all actives have a fitted effect of over 60% in size
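NPC1 promoter–luciferase Huh7 cells; 24 h compound; luminescence.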
Rab9 prom act = activates the Rab9 promoter. Huh7 Rab9 promoter-luciferase reporter, luminescence, 24 h. Potency, µM (doses to about 9.22 µM), inactives show at the highest dose activation, negative = inhibition, actives largely listed as activators. 320,000 compounds, 2.8% hits. AID 485297; further: % of control where 0% means no effect; nearly all actives have a fitted effect of over 60% in size
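Promoter activation is measured as luciferase luminescence in Huh7 cells stably transfected with a Rab9 promoter–luciferase construct, following 24 h compound exposure at 37 °C and 10 min reagent incubation at ambient temperature.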
Luc counter = Kinase-Glo luciferase inhibition (counter-screen); Q27757; 200,000 compounds, 0.28% hits; Kinase-Glo luciferase, ATP luminescence, 8 min; AID 1379; Potency, µM (doses to about 38.3 µM), for inactives: at the highest dose activity change, negative = inhibition, actives largely listed as inhibitors; further: on the % scale 0 is the no-effect control and ±100 the full control effect; nearly all actives have a fitted effect of over 60% in size
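Luminescence was the read-out, taken after 8-minute incubation at ambient temperature. Luciferase turned over luciferin with 10 uM ATP in imidazole pH 7.2 buffer containing KCl, MgCl2, Tween 20 and BSA.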
FLuc counter = counter-screen for miR-21 project: firefly luciferase inhibitors or activators. 360,000 compounds, 6.9% hits. AID 588342. Potency, µM (highest dose often 57.5 µM), for inactives: at the top dose activity change, negative = inhibition, usual class: inhibitors. purified FLuc, Km substrates, luminescence inhibition;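 further: plate controls were vehicle for no effect and reference inhibitor for full effect; nearly all actives have a fitted effect of over 55% in size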
Target sequence (P08659 whole entry, looked up): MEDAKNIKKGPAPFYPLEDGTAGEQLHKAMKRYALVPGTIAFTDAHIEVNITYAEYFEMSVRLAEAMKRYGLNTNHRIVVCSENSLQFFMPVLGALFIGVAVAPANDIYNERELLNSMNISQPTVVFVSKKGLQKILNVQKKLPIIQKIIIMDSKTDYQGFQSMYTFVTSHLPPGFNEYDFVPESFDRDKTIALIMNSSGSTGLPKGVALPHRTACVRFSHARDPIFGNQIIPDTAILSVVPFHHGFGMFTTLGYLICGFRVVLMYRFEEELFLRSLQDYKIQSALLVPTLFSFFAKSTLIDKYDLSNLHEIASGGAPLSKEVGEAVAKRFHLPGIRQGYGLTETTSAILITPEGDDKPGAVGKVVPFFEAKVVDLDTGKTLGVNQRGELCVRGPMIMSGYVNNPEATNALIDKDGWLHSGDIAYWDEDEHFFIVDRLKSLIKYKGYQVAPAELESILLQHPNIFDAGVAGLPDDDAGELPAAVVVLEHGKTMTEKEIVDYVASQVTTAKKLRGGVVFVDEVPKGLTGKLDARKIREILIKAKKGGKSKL
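Purified P. pyralis luciferase (10nM final) with 10uM D-luciferin and 10uM ATP (Km levels) in 50mM Tris acetate pH 7.5, 10mM Mg acetate, 0.01% Tween-20, 0.05% BSA; qHTS 6-point titration, ~60 µM downward; luminescence read.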
SMN2 splice enh = enhancers of SMN2 splice variant expression. HEK293 SMN2-luciferase splicing reporter, luminescence, 30-36 h. Potency, µM (titrated, usually from 46.1 µM), for the others: at the highest dose activity change, positive = activation, most hits filed as activators. 210,000 compounds, 2.8% hits; further: % of control where 0% means no effect; nearly all actives have a fitted effect of over 55% in size
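HEK293 cells carry an SMN2 minigene-luciferase reporter in which exon 7 inclusion puts luciferase in frame. Cells were seeded at 2000 cells/well, attached for 10-12 hours, then exposed to compounds for 30-36 hours at 37C before ONE-Glo luminescence.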
ELG1 genotoxic = induces genotoxicity in HEK293T cells with luciferase-tagged ELG1. Potency, µM (top dose mostly 46 µM), inactives show at the top dose activity change, positive = activation, actives largely listed as activators. AID 504466. HEK293T ELG1-luciferase reporter, luminescence, 16 h. 330,000 compounds, 1.3% hits; further: % of control where 0% means no effect; nearly all actives have a fitted effect of over 60% in size
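HEK293T cells expressing luciferase-tagged ELG1 were treated with compound or DMSO for 16 hr at 37°C. Luciferase activity was then read after 30 min with ONE-Glo at room temperature; rising signal flags genetic stress.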
Numbers without * were called inactive; u = inconclusive; x = no result given; [ ] = dose if it differs, or a comment. The call rests on the fitted dose curve; in most records, active means well fitted curve in the direction sought with a large enough effect; inconclusive means small, poorly fitted or top-dose-only effect, or another doubt; inactive means no such curve, though single readings can be large; an effect the other way counts as inactive or inconclusive. Potency means the concentration at half of the fitted maximal effect.

SMILES	NPC1 prom act	Rab9 prom act	Luc counter	FLuc counter	SMN2 splice enh	ELG1 genotoxic
COc1ccc(-c2nnc(SCc3c(C)noc3C)o2)cc1	17%	0%	-2%	19µM*	-11%	1%
COC(=O)C1=C(O)/C(=C/c2cccc(OC)c2O)N=C1C	-4%	u	x	15µM*	x	13%
COc1ccccc1NC(=O)COc1ccc(Br)cc1CO	6%	13%	2%	-10%	-21%	0%
COc1cccc(NC(=O)NCc2ccccc2F)c1	22%	u	-3%	17µM*	28%	u
C=C1C2c3ccccc3C(CC2(C)O[Si](C)(C)C)N1C(=O)OC (stereo not drawn)	x	x	-8%[7.66 µM]	x	-5%[9.22 µM]	x
CS(=O)(=O)N1CCN(c2nc(-c3ccc(F)cc3)cs2)CC1	11%	14%	-6%	11µM*	-25%	-1%
COC(=O)Cc1cc(=O)n(-c2ccccc2)[nH]1	-1%	2%	2%	2%	25%	-3%
COc1ccc(C2=NS(=O)(=O)N(C)C(C(=O)NCc3cccs3)=C2)cc1OC	-3%	4%	x	-16%	x	-7%
CC1CN(C(=O)c2cn3ccccc3n2)CC(C)O1 (stereo not drawn)	2%	-3%	-13%	12µM*	-6%	-1%
O=C(COc1ccc2ccccc2c1)Nc1ccncc1	2%	-12%	1%	9.5µM*	x	-2%
CC1=NN(c2ccccc2)C(=O)/C1=C/c1c(O)n(-c2ccc(F)cc2)[nH]c1=O	25%	19%	-1%	0.6µM*	-3%[1.84 µM]	u
Nc1nc(-c2ccc(Br)cc2)cs1	u	u	-2%	19µM*	u	u
Cc1ccc2nc(NC(=O)CCCC(=O)O)sc2c1	-30%	-41%	-5%	5.4µM*	-8%	-10%
O=C(NCc1ccccc1CN1CCCC1)C1CCN(C(=O)c2ccc(F)cc2)CC1	-1%	-1%	x	x	x	2%
CCCCCOc1ccc(CSc2n[nH]c(C)n2)cc1	1%	0%	0%	-2%	x	-3%
COc1ccc(C(=O)/C=C/Nc2cccc(C)n2)cc1OC	2.2µM*	2µM*	-5%	3.8µM*	13µM*	u
CC(C)(C)c1ccc(/C=C/C(=O)c2ccc(NC3=NCCCS3)cc2)cc1	1%	-3%	4%	15µM*	-107%	-11%
O=C(O)CN1C(=O)/C(=C\C(Br)=C\c2ccccc2)SC1=S	8%	14%	x	9.5µM*	x	u
COc1ccc(O)c(C(=O)/C=C/c2cc3ccccc3o2)c1	-2%	-7%	x	u	x	x
Cc1ccc(C(=O)OCC(=O)NNC(=O)c2ccc([N+](=O)[O-])cc2)o1	-2%	-2%	x	-1%	x	9%
CCOC(=O)c1ccc(NC(=O)/C=C/c2cccs2)cc1	u	u	-6%	11µM*	u	-1%
O=C(N/N=C/c1ccccn1)c1cc(-c2ccc(Cl)cc2)nc2ccccc12	0%	-4%	2%	6.7µM*	-81%	17%
CC(=O)OC(C(=O)Nc1nccs1)c1ccccc1 (stereo not drawn)	-1%	9%	x	1%	x	-6%
CCC(Sc1nc2cc(OC)c(OC)cc2c(=O)n1CCc1ccc(Cl)cc1)C(=O)NCCOC (stereo not drawn)	x	x	x	2%	x	x
CC(=O)C(=Cc1cc(C)n(-c2ccccc2)c1C)C(C)=O	-9%	2%	2%	19µM*	17%	-1%
SMILES	NPC1 prom act	Rab9 prom act	Luc counter	FLuc counter	SMN2 splice enh	ELG1 genotoxic
O=C(O)c1ccc(/C=N/NC(=O)c2cc(-c3cccs3)nc3ccccc23)cc1	2%	9%	0%	6µM*	4%	9%
CCSc1nnc(NC(=O)c2cccnc2Cl)s1	18%	11%	-1%	u	18µM*	u
Cc1ccc(-n2nc(C)c3c2OC(N)=C(C#N)C3c2ccco2)cc1 (stereo not drawn)	2%	17%	-11%	1.7µM*	15%	8%
Cc1ccc(-c2nnc(SCC(=O)N/N=C/c3c(C)nn(-c4ccccc4)c3C)n2-c2ccccc2)cc1	0%	0%	1%	-2%	-8%	-8%
COC(=O)[C@@H]1CCCN1Cc1nc(Cc2ccccc2F)no1	-4%	-4%	1%	-3%	x	-1%
Cc1nc(-c2ccc(Cl)cc2)sc1C1(C)CC(c2cccc(Cl)c2)=NO1 (stereo not drawn)	18%	3%	x	24µM*	x	15%
CS(=O)(=O)N1CCC[C@@]2(CCN(Cc3ccccc3)C2)C1	x	x	-1%	x	-12%	x
CC1=NN2C(=N)/C(=C\c3cc(C)n(-c4ccccc4)c3C)C(=O)N=C2S1	11%	5%	10%	4.8µM*	-34%	7%
N#C/C(=C/c1ccc(O)cc1)c1nc(-c2ccc(-c3ccccc3)cc2)cs1	x	x	x	-17%	-3%	x
O=C(CSc1ccccn1)c1ccc2c(c1)OCO2	3.5µM*	2.5µM*	u	11µM*	11µM*	4.6µM*
O=c1[nH]c2ccc(Cl)cc2c(O)c1-c1ccccc1	1%	-3%	-7%	9.5µM*	8%	1%
COc1ccc(-c2csc(Nc3ccc(S(N)(=O)=O)cc3)n2)cc1OC	-12%	-2%	x	-17%	x	-14%
O=C(N/N=C/c1ccc[nH]1)c1sc2ccccc2c1Cl	-8%	-8%	-8%	7.6µM*	-24%	17%
COc1ccc(-n2c(C)cc(C(=O)COC(=O)c3ccc(O)cc3O)c2C)cc1	-4%	-16%	x	u	x	-4%
CCC(C)c1ccc(S(=O)(=O)N2CCN(CC(O)COCC3CCCO3)CC2)cc1 (stereo not drawn)	-4%	-4%	x	2%	x	0%
C=CCN1CCN(C(CCC)c2nnnn2Cc2ccco2)CC1 (stereo not drawn)	-6%	-12%	-4%	-1%	-5%	3%
CCCNC(=O)c1noc2c1CCc1ccccc1-2	u	u	0%	19µM*	16µM*	u
CCC(=O)N1N=C(c2ccc(NS(=O)(=O)c3ccccc3)cc2)CC1c1ccco1 (stereo not drawn)	x	x	x	x	x	-4%
COCCCN=Cc1c(C)[nH]n(-c2ccc(Br)cc2Br)c1=O	-2%	-2%	0%	-1%	-13%	-2%
COc1ccc(C(=O)/C=C/N2CCCCC2)cc1OC	u	23%	-6%	24µM*	-2%	19%
COc1ccc(C(=O)Nc2nnc(S(=O)(=O)N3CCOCC3)s2)cc1	0%	2%	x	-15%	x	2%
O=C(NCc1cccs1)c1cc(C2CC2)on1	23%	u	-2%	u	24%	23µM*
